# Hits are enriched below; roughly 32% of the tested compounds scored in any of these assays.
# CYP2C9 inh: blockers of cytochrome P450 2C9 activity – biochemical, luminescence, ADME assay, primary screen. inhibition, % at 5 µM. CYP2C9 Supersomes, luciferin-H conversion. 96,000 tested, 20% active. P11712. AID 777, 2007;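 active = blocking of liver enzyme CYP2C9 beyond about 50% at 5 µM, limit read from the data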
# Target sequence (P11712 whole entry, looked up): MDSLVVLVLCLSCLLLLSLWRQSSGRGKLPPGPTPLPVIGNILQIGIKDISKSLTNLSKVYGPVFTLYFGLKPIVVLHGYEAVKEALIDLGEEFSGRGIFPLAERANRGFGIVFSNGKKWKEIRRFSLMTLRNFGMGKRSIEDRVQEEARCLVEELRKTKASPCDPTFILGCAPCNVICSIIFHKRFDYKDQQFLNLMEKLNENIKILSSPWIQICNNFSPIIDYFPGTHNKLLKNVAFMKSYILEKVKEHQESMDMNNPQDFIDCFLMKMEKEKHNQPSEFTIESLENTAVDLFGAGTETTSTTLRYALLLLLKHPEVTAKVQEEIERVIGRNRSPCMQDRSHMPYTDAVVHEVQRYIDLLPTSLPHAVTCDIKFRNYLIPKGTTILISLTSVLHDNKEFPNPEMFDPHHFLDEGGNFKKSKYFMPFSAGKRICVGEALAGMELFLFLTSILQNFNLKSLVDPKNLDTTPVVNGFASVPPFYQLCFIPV
# CYP2C19 inh: blockers of cytochrome P450 2C19 activity – biochemical, luminescence, ADME assay, primary screen; P33261; CYP2C19 Supersomes, luciferin-H EGE luminescence, 30 min; inhibition, % at 5 µM; 96,000 tested, 21% active; AID 778, 2007;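 active = CYP2C19 inhibition above a set limit at 5 µM in the primary screen, cut at about 50% in these data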
# PostGolgi yeast: phenotypic screen on post-Golgi transport, primary screen. post-Golgi transport phenotypic cell assay. inhibition, % at 10 µM. 98,000 tested, 0.9% active. AID 739, 2007;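 note: yeast cells grown in 1536-well plates; yeast grown about 18 h at 30C before absorbance read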
# PostGolgi ctrl: growth inhibition of yeast control strain, primary screen, counter-screen for post-Golgi transport modulator project; efflux-deficient yeast background strain, growth absorbance A615, 16 h; inhibition, % at 10 µM; 98,000 tested, 5% active; AID 738, 2007
# CYP2C9 act: human CYP2C9 activators, primary screen, biochemical, luminescence. Cytochrome P450 2C9 (Homo sapiens), P11712. recombinant CYP2C9, luciferin-H conversion; active compounds read high; factor 1 = untreated enzyme, 0 = blocked. activation factor at 5 µM. 96,000 tested, 1.4% active;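 active = activation factor of 2 or more for CYP2C9 at a 5 µM dose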
# CYP2C19 activ: human CYP2C19 activators, primary screen, biochemical, luminescence; Cytochrome P450 2C19 (Homo sapiens), P33261; recombinant CYP2C19, luciferin-H EGE luminescence; active compounds read high; 0 = fully inhibited enzyme, 1 = untreated enzyme; 96,000 tested, under 10 active; activation factor at 5 µM;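 active = activation factor of at least 2 at 5 µM in the primary screen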
# Hits are given with their value; - = inactive; . = no result given. Cut-off read from the data, not from the text of the source, unless noted: active = inhibition above about 30%; inactive = the rest.
SMILES,CYP2C9 inh,CYP2C19 inh,PostGolgi yeast,PostGolgi ctrl,CYP2C9 act,CYP2C19 activ
CC(C)OCCCNC(=O)c1cc2c(=O)n(C)c3ccccc3c2n1C,-,-,-,32,-,-
CCCCC(=O)Nc1nn(C)c2nc3c(C)cccc3cc12,-,-,-,-,-,-
Cc1ccc(C)c(OCCn2cc(/C=C(\C#N)C(=O)NCc3cccs3)c3ccccc32)c1,78,-,-,-,-,-
Cc1nnc(-c2cnn(C)c2N)n1Cc1ccc(Cl)cc1,-,-,-,-,-,-
CC1CCN(c2nc(-c3ccncc3)nc3ccccc23)CC1,76,93,105,95,-,-
O=C(NCCOC(=O)c1ccc(S(=O)(=O)N2CCOCC2)cc1)c1cccnc1,-,-,-,-,-,-
O=C(CSc1nc2ccccc2s1)N1c2ccccc2Sc2ccc(C(F)(F)F)cc21,-,-,-,-,-,-
CCC(C)(C)NC(=O)Cc1ccc(OC)c(OC)c1,-,-,-,-,-,-
CNc1nc(Oc2ccc(=O)n(C)n2)nc(N2CCOCC2)n1,-,-,-,-,-,-
CCN1C(=O)c2cccc3c(NC(=O)c4ccc(OC)c(OC)c4)ccc1c23,66,56,-,-,-,-
CSC1=N/C(=C\c2ccccc2F)C(=O)S1,-,63,-,-,-,-
O=C(NNC(=O)c1ccccc1Br)c1ccc(Cl)c(Cl)c1,-,-,-,-,2.2,-
CC1(C)CC(=O)C2=C(C1)OC(N)=C(C#N)C21CCN(Cc2ccccc2)CC1,74,73,-,-,-,-
CCOC(=O)CSc1nc(C(C)(C)C)cc(C(F)(F)F)c1C#N,-,-,-,-,-,-
CCCCc1c(C)c2cc(C)ccc2[nH]c1=O,-,-,-,33.5,-,-
Cc1cccc(C)c1-n1c(C)cc(/C=N\Nc2ccc([N+](=O)[O-])cn2)c1C,-,-,-,-,-,-
CCN(CCNC(=O)CN1CCN(Cc2ccc(Cl)cc2)C1=O)c1ccccc1,52.2,56.9,-,-,-,-
CNC(=O)c1sc(-c2ccccc2)nc1C,-,-,-,-,-,-
CCOC(=O)CCc1c(C)c2ccc(O)cc2oc1=O,-,-,-,-,-,-
CC1CN(S(=O)(=O)c2ccc(Cl)c(C(F)(F)F)c2)CC(C)O1 (stereo not drawn),-,-,-,-,2.3,-
CCCOC(=O)/C(C(N)=NCc1ccccc1)=C(\O)OCCC,-,-,-,-,-,-
COc1ccc2cc(CN(Cc3cccnc3)S(=O)(=O)c3ccccc3)c(=O)[nH]c2c1,-,-,-,-,-,-
COc1ccc(CNS(=O)(=O)c2ccc(S(=O)(=O)N3CCCCC3)cc2)cc1,-,-,.,.,-,-
Cc1ccc2c(CSc3nnc(C4CC4)n3N)cc(=O)oc2c1,-,78.5,-,-,-,-
CCc1c(C)nc2cc(-c3cc(OC)cc(OC)c3)nn2c1N1CCCC1,-,-,-,43,-,-
SMILES,CYP2C9 inh,CYP2C19 inh,PostGolgi yeast,PostGolgi ctrl,CYP2C9 act,CYP2C19 activ
O=c1[nH]cnc2c1sc1nc3c(c(-c4ccc(Cl)cc4)c12)CCC3,-,-,-,-,-,-
COc1ccc(-c2nnc(N3CCCCC3)c3ccccc23)cc1,-,-,-,-,-,-
COc1cccc(NC(=O)CSc2nnc(C)s2)c1,-,-,-,-,-,-
Cn1ncc(C#N)c1NC(=O)c1cc(-c2ccccc2Cl)on1,-,-,-,30,-,-
CCCC1(C(=O)OCC)NC(c2ccc(N(C)C)cc2)C2C(=O)N(c3ccccc3)C(=O)C21 (stereo not drawn),.,.,-,-,.,.
CC(C)C(=O)N1C2CCC1CC(O)(c1ccc(F)cc1)C2 (stereo not drawn),-,-,-,-,-,-
CCC(c1nnnn1C1CCCC1)N(Cc1cccs1)Cc1cc2cc(C)ccc2[nH]c1=O (stereo not drawn),-,-,-,-,2,-
Nc1nnc(N2CCc3ccccc32)s1,-,-,-,-,-,-
COc1cccc(NC(=O)CC2COc3ccccc3O2)c1 (stereo not drawn),-,-,-,-,-,-
O=C1COc2ccc(C(=O)c3ccccc3C(=O)NCc3ccco3)cc2N1,-,67,-,-,-,-
COc1ccc(S(=O)(=O)N2CCCC(C(=O)N3CCCCCC3)C2)cc1 (stereo not drawn),-,80,-,66,-,-
COC(=O)c1cc(-c2cccc(OC)c2)n[nH]1,-,70,-,-,-,-
COc1ccc(OC)c(NC(=O)CSc2nc(C)cs2)c1,54,84,-,-,-,-
COc1ccc(CCNc2cc(-c3ccccc3)nc3ncnn23)cc1,56,-,-,-,-,-
CCOC(=O)CSc1nc2ccccc2c(=O)[nH]1,-,-,-,-,-,-
CCSC(=O)N(CC)CC(=O)Nc1c(CC)cccc1CC,-,-,-,-,-,-
Cc1ccc2[nH]c3c(c2c1)CN(C(=O)CN1CC(C)OC(C)C1)CC3 (stereo not drawn),-,71,-,-,-,-
COC(=O)c1ccc(Cl)c(NC(=O)c2ccc(-c3ccccc3)cc2)c1,-,-,-,-,-,-
CCn1c(SCC(=O)NCCOc2ccccc2)nc2ccccc2c1=O,57,69,-,-,-,-
Cc1ccc(NC(=O)CS(=O)(=O)c2c[nH]c3ccccc23)c(C)c1,-,74.8,-,-,-,-
COc1ccc(OC(=O)c2cccc([N+](=O)[O-])c2)c(C(=O)/C=C/c2cccs2)c1,74.8,62.0,-,-,-,-
O=C(COC(=O)C1=COCCO1)Nc1ccccc1Oc1ccccc1,-,-,.,-,-,-
Cc1ccc2[nH]c3c(c2c1)CCc1cn[nH]c1-3,88,70,-,63,-,-
Cc1ccc(N(C(=O)Cn2nnc3ccccc32)C(C(=O)NCc2ccco2)c2cccnc2)cc1 (stereo not drawn),-,65,-,-,-,-
CCOc1ccc2nc(SCc3ccc(C(=O)OC)o3)[nH]c2c1,79.9,82.6,-,-,-,-
Cc1cccc(-c2noc(CSc3ccccc3)n2)c1,-,-,-,-,-,-
N#Cc1ccsc1NC(=O)CSc1ncnc2ccccc12,64,-,-,-,-,-
CCC(OC(=O)C(NC(=O)c1ccccc1)c1ccccc1)C(=O)Nc1cc(C)on1 (stereo not drawn),-,-,42.3,-,-,-

# Assay outcomes: PubChem, several laboratories
